From PubChem BioAssay (EPA / NIEHS)
Calls of active or inactive are those of the source. How the source made its calls: active means hit-call score of the fitted dose curve at least 0.9, where 1 is the maximum; inactive means score below 0.9.

Assays:
[1] = ATG_GLI_CIS: Attagene CIS-FACTORIAL HepG2 Assay for human Zinc Finger Protein GLI1 (AID 2282945); conditions: HepG2, Attagene cis-factorial reporter mRNA, GLI element; actives raise or lower the signal
In short: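 Bidirectional curve fits relative to DMSO, using reporter mRNA levels from RT-PCR plus capillary electrophoresis. Cells were HepG2 transiently carrying cis-regulated reporter constructs, harvested 24 h after dosing.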

[2] = target: Bile acid receptor (Homo sapiens) (UniProt Q96RI1); assay: ATG_IR1_CIS: Attagene CIS-FACTORIAL HepG2 Assay for human Nuclear Receptor Subfamily 1 Group H Member 4 (NR1H4), IR1 submotif (AID 2282946); conditions: IR1 reporter transcription, actives raise or lower the signal
Sequence of Bile acid receptor (Homo sapiens) (Q96RI1 whole entry, looked up): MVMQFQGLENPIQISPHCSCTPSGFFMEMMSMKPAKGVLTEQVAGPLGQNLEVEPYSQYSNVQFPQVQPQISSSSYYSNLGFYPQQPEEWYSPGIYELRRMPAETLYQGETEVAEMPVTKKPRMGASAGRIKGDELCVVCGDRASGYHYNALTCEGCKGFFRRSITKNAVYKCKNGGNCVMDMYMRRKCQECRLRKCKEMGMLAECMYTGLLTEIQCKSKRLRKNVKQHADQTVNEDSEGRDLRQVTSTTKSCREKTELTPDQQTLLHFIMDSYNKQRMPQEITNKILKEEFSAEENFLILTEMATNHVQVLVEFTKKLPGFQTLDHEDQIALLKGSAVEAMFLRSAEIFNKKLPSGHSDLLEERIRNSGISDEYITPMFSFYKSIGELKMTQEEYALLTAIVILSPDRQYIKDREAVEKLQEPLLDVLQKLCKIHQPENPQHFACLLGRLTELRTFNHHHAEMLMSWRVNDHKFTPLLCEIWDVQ
In short: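 HepG2 cells transiently transfected with multiplexed cis-element reporter units read endogenous transcription factor activity. After 24 h compound exposure, reporter mRNA was quantified by RT-PCR, fluorescent labelling, HpaI digestion and capillary electrophoresis; bidirectional fitting versus DMSO baseline.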

[3] = ATG_GRE_CIS: Attagene CIS-FACTORIAL HepG2 Assay for human Glucocorticoid Response Elements (GRE) (AID 2282947); conditions: HepG2 GRE cis-reporter, Attagene multiplex mRNA; actives raise or lower the signal
In short: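 Reporter transcripts read by RT-PCR with capillary electrophoresis fluorescence after a 24 h chemical exposure of HepG2 cells transiently transfected with multiple cis-element reporter units. Gain or loss fitted against DMSO.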

[4] = ATG_ISRE_CIS: Attagene CIS-FACTORIAL HepG2 Assay for human Interferon Regulatory Factor 1 (IRF1) binding to an Interferon-Stimulated Response Element (ISRE) (AID 2282948); conditions: HepG2 ISRE cis-reporter (Attagene), mRNA transcription readout; actives raise or lower the signal
In short: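 Read-out: fluorescent RT-PCR products resolved by capillary electrophoresis, reporting endogenous transcription factor activity via ISRE-driven reporter mRNA in transfected HepG2 cells dosed for 24 h; gain or loss fitted relative to DMSO.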

[5] = ATG_M_32_CIS: Attagene CIS-FACTORIAL HepG2 Assay for M32 Transcription Factor (Internal Marker) (AID 2282949); conditions: HepG2 Attagene cis-factorial M32 reporter, mRNA; actives raise or lower the signal;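 further: background control marker of the multiplexed CIS panel rather than a real target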
In short: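 HepG2 human liver cells transiently transfected with cis-promoter-driven multiple reporter transcription units, dosed 24 h. Reporter mRNA quantified by RT-PCR, FAM-labelled primer extension, HpaI digest and capillary electrophoresis; bidirectional fit versus DMSO baseline.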

[6] = ATG_M_06_CIS: Attagene CIS-FACTORIAL HepG2 Assay for M06 Transcription Factor (Internal Marker) (AID 2282950); conditions: HepG2 Attagene CIS-FACTORIAL M06 internal marker reporter; actives raise or lower the signal
In short: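 Serves as a background control readout. Transfected HepG2 exposed to compounds for 24 h, then reporter transcripts quantified by fluorescent RT-PCR and capillary electrophoresis. Both directions fitted against DMSO baseline.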

[7] = target: Hypoxia-inducible factor 1-alpha (Homo sapiens) (UniProt Q16665); assay: ATG_HIF1a_CIS: Attagene CIS-FACTORIAL HepG2 Assay for human Hypoxia Inducible Factor 1 (HIF1A) (AID 2282951); conditions: HepG2 Attagene cis-factorial HIF1a reporter transcription; actives raise or lower the signal
Sequence of Hypoxia-inducible factor 1-alpha (Homo sapiens) (Q16665 whole entry, looked up, the tested form may be a part): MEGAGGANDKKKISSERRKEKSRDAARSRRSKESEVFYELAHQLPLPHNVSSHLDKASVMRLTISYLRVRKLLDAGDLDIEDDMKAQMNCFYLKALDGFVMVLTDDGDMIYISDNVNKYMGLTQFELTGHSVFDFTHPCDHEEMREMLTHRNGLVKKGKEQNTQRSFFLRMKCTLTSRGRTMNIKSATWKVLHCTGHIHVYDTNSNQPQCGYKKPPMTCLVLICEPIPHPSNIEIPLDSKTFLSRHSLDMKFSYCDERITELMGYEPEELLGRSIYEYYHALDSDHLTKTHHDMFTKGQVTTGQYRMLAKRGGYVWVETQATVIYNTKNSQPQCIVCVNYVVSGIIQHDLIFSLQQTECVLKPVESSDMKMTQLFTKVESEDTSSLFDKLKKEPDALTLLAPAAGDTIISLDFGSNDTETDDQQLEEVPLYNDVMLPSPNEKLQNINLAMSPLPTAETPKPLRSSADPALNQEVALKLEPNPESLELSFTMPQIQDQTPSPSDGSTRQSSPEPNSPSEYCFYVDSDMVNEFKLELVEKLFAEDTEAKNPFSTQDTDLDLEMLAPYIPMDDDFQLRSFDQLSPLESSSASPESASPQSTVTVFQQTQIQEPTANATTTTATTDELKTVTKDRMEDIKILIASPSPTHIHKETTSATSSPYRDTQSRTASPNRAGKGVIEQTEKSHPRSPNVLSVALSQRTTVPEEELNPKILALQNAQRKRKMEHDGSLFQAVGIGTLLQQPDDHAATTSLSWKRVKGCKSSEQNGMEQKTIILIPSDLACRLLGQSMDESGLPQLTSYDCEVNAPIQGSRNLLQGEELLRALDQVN
In short: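 Transient MRTU transfection of human HepG2 liver cells, 24 h compound treatment, then total RNA isolation, oligo(dT) reverse transcription, PCR amplification, fluorescent labelling and capillary electrophoresis of reporter fragments. Gain or loss relative to DMSO.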

[8] = target: Hepatocyte nuclear factor 6 (Homo sapiens) (UniProt Q9UBC0); assay: ATG_HNF6_CIS: Attagene CIS-FACTORIAL HepG2 Assay for human Hepatocyte Nuclear Factor 6 (HNF6) (AID 2282952); conditions: HepG2 Attagene cis-factorial HNF6 reporter transcription; actives raise or lower the signal
Sequence of Hepatocyte nuclear factor 6 (Homo sapiens) (Q9UBC0 whole entry, looked up, the tested form may be a part): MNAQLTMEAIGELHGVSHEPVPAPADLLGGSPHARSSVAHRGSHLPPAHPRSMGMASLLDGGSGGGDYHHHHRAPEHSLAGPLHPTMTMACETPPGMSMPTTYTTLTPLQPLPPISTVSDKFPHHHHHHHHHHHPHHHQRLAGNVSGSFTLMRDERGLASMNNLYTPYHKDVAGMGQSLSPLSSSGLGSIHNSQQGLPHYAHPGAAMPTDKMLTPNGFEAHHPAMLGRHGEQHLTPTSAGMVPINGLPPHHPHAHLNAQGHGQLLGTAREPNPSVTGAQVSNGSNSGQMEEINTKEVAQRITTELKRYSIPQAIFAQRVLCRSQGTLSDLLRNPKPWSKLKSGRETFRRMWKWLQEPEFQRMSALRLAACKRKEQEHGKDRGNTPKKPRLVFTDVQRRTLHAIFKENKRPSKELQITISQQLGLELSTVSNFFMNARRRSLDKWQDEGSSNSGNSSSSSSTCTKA
In short: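 Readout: fluorescent reporter-transcript fragments resolved by capillary electrophoresis after RT-PCR, reflecting endogenous factor activity in transfected HepG2. Exposure 24 h. Gain or loss of signal fitted bidirectionally against DMSO.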

[9] = target: Heat shock factor protein 1 (Homo sapiens) (UniProt Q00613); assay: ATG_HSE_CIS: Attagene CIS-FACTORIAL HepG2 Assay for human Heat Shock Transcription Factor 1 (HSE) (AID 2282953); conditions: HepG2 HSE cis-reporter, Attagene RNA transcription; actives raise or lower the signal
Sequence of Heat shock factor protein 1 (Homo sapiens) (Q00613 whole entry, looked up): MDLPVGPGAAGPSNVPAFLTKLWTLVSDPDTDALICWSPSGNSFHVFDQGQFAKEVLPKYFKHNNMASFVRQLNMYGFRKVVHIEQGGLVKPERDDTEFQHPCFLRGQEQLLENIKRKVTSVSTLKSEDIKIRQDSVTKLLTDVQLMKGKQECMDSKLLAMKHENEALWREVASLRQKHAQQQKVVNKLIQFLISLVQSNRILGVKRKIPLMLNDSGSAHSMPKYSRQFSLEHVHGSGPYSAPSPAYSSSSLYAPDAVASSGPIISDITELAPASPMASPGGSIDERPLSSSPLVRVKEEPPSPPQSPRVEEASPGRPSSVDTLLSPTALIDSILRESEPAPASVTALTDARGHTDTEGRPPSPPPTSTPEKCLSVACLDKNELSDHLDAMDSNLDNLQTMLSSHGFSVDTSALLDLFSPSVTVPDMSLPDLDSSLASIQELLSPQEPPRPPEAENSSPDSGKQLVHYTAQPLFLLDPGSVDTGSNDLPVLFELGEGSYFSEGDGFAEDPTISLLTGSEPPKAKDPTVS
In short: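 Endogenous transcription factor activity in transiently transfected HepG2, read as reporter mRNA by RT-PCR with fluorescent capillary electrophoresis after 24 h. Gain or loss of signal fitted versus DMSO baseline.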

[10] = target: Paired box protein Pax-6 (Homo sapiens) (UniProt P26367); assay: ATG_Pax6_CIS: Attagene CIS-FACTORIAL HepG2 Assay for human Paired Box 6 (PAX6) (AID 2282956); conditions: HepG2 CIS-FACTORIAL PAX6 reporter transcription, RNA readout; actives raise or lower the signal
Sequence of Paired box protein Pax-6 (Homo sapiens) (P26367 whole entry, looked up): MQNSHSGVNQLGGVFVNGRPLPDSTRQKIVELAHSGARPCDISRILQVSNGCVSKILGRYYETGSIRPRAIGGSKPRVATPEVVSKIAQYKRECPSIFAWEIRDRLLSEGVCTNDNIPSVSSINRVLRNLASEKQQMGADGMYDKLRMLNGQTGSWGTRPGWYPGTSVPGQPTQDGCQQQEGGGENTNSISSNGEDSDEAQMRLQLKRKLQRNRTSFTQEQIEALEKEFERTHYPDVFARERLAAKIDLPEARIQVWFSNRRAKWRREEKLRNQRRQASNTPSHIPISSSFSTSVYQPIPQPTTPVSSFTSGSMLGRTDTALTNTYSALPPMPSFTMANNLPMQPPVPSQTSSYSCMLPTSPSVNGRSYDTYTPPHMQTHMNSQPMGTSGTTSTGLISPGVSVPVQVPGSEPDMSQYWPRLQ
In short: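 Readout: reporter transcript fluorescence after RT-PCR and capillary electrophoresis. Cells: HepG2, transiently transfected with cis-regulated MRTUs. Exposure 24 h. Gain or loss of signal fitted bidirectionally relative to DMSO.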

[11] = ATG_PXRE_CIS: Attagene CIS-FACTORIAL HepG2 Assay for human Pregnane X Receptor Element (PXRE) (AID 2282957); conditions: HepG2 Attagene CIS-FACTORIAL PXRE reporter, mRNA; actives raise or lower the signal
In short: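 Read-out: fluorescence of reporter-specific RT-PCR products resolved by capillary electrophoresis, fitted bidirectionally relative to DMSO. Human HepG2 liver cells carried transfected cis-promoter reporter units and were exposed to chemicals for 24 h.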

[12] = ATG_RORE_CIS: Attagene CIS-FACTORIAL HepG2 Assay for human RAR-related Orphan Receptor Element (RORE) (AID 2282959); conditions: HepG2 Attagene cis-factorial RORE reporter, mRNA; actives raise or lower the signal
In short: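 Transient MRTU transfection of human HepG2 liver cells (FuGene 6); 24 h compound exposure; TriZol RNA, oligo(dT) RT, PCR, FAM labeling, HpaI cut, CE fragment analysis. DMSO = negative control/baseline.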

[13] = ATG_Sox_CIS: Attagene CIS-FACTORIAL HepG2 Assay for human SRY-box transcription factor (SOX) (AID 2282960); conditions: HepG2 Attagene cis-factorial SOX reporter, mRNA; actives raise or lower the signal
In short: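 Endogenous factor activity in human liver HepG2 cells carrying transfected cis-regulated reporter units. RNA taken 24 h post-dose, reverse-transcribed, PCR-amplified and sized by capillary electrophoresis. Gain or loss of signal fitted relative to DMSO.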

[14] = target: Transcription factor Sp1 (Homo sapiens) (UniProt P08047); assay: ATG_Sp1_CIS: Attagene CIS-FACTORIAL HepG2 Assay for human Specificity Protein 1 (Sp1) (AID 2282961); conditions: HepG2 Sp1 cis-reporter transcription, actives raise or lower the signal
Sequence of Transcription factor Sp1 (Homo sapiens) (P08047 whole entry, looked up): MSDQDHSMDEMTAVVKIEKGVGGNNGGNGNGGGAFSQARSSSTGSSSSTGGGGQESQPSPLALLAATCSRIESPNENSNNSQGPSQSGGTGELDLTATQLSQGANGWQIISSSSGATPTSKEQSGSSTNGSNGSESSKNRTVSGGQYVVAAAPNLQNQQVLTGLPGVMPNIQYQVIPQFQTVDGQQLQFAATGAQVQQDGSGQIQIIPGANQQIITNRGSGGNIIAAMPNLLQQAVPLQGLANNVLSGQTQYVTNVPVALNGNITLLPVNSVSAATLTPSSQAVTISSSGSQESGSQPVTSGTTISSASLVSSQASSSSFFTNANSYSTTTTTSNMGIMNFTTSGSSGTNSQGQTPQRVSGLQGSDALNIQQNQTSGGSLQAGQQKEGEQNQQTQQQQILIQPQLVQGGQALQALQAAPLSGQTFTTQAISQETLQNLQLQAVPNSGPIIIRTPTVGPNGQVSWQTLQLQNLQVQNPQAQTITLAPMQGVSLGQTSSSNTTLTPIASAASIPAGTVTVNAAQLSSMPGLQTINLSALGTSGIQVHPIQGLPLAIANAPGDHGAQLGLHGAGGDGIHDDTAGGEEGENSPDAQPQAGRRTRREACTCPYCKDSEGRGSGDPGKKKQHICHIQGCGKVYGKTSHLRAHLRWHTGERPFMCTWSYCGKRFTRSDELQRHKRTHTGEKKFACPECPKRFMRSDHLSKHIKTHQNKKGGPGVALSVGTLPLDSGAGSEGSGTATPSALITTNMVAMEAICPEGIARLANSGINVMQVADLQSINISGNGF
In short: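 Transient MRTU-transfected HepG2, 24 h compound exposure. Total RNA → oligo(dT) RT → PCR of reporter → 6-FAM primer extension → HpaI digest → CE. Endpoint fitted both directions vs DMSO.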

[15] = ATG_SREBP_CIS: Attagene CIS-FACTORIAL HepG2 Assay for human Sterol Regulatory Element Binding (SREBP) (AID 2282962); conditions: HepG2 Attagene cis-factorial SREBP reporter, mRNA; actives raise or lower the signal
In short: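 Readout: fluorescent reporter-transcript peaks resolved by capillary electrophoresis after RT-PCR. Cells were human HepG2 carrying transfected cis-promoter reporter constructs, dosed for 24 h. Gain or loss of signal was fitted against DMSO controls.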

[16] = target: Signal transducer and activator of transcription 3 (Homo sapiens) (UniProt P40763); assay: ATG_STAT3_CIS: Attagene CIS-FACTORIAL HepG2 Assay for human Signal Transducer and Activator of Transcription 3 (STAT3) (AID 2282963); conditions: HepG2, Attagene cis-factorial STAT3 reporter transcription; actives raise or lower the signal
Sequence of Signal transducer and activator of transcription 3 (Homo sapiens) (P40763 whole entry, looked up): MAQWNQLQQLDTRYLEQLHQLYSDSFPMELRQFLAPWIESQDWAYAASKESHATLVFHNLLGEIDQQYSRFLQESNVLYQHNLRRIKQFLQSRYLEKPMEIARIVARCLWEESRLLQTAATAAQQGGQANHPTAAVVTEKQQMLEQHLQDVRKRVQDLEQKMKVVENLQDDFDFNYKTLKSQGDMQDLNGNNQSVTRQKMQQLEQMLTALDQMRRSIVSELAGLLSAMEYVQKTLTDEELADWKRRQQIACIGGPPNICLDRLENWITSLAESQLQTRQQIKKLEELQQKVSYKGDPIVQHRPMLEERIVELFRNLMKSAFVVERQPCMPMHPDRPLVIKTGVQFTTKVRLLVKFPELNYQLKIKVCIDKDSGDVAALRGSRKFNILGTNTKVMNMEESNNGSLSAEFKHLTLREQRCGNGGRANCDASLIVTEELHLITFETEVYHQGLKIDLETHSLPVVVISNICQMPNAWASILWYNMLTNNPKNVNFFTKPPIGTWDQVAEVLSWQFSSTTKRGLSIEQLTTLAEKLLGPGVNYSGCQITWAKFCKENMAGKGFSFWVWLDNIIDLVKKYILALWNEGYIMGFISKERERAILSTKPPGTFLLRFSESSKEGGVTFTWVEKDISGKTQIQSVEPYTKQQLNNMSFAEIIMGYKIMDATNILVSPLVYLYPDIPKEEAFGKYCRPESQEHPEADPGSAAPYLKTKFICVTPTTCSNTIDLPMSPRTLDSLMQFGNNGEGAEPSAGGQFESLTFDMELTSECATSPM
In short: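 Readout is reporter transcript quantified by RT-PCR and capillary electrophoresis, with 6-FAM primer extension and HpaI digestion. Total RNA is taken 24 h after dosing transiently transfected HepG2 carrying cis-regulated reporter units. Bidirectional fit against DMSO.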

[17] = ATG_TA_CIS: Attagene CIS-FACTORIAL HepG2 Assay for human TA Basal Promoter (AID 2282964); conditions: HepG2 Attagene CIS-factorial TA basal promoter reporter; actives raise or lower the signal
In short: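 Background-control readout: TA basal promoter reporter mRNA, fitted in both directions relative to DMSO. Measured by RT-PCR and capillary electrophoresis 24 hours after treating HepG2 human liver cells transiently carrying multiplexed cis-regulated reporter constructs.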

[18] = ATG_MRE_CIS: Attagene CIS-FACTORIAL HepG2 Assay for human Metal Responsive Element (MRE) (AID 2282954); conditions: HepG2 MRE cis-reporter transcription, Attagene multiplex; actives raise or lower the signal
In short: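 Endogenous MRE-dependent transcription read as reporter mRNA in transiently transfected human HepG2 cells at 24 h. RNA reverse-transcribed, PCR-amplified, labelled and resolved by capillary electrophoresis; gain or loss relative to DMSO.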

[19] = ATG_PBREM_CIS: Attagene CIS-FACTORIAL HepG2 Assay for human Phenobarbital-responsive Enhancer Module (PBREM) (AID 2282955); conditions: HepG2 PBREM cis-reporter, Attagene multiplexed transcription; actives raise or lower the signal
In short: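 Endogenous transcription factors in human liver HepG2 cells drive a PBREM cis-element reporter, whose transcript level after 24 h treatment is quantified by RT-PCR with capillary electrophoresis; activity fitted in both directions against DMSO.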

[20] = ATG_PPRE_CIS: Attagene CIS-FACTORIAL HepG2 Assay for human Peroxisome Proliferator-activated Response Element (PPRE) (AID 2282958); conditions: HepG2 PPRE cis-element reporter, Attagene transcription factor profiling; actives raise or lower the signal
In short: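 HepG2, transient MRTU transfection (cis promoter elements, endogenous TFs). 24 h dosing. RNA → oligo(dT) RT → PCR → 6-FAM primer extension → HpaI digest → CE. Bidirectional fit vs DMSO.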

Measured: AC50

CC(c1cc(C(C)(C)C)cc(C(C)(C)C)c1O)c1cc(C(C)(C)C)cc(C(C)(C)C)c1O
active: [2] 1.87 µM | [11] 0.078 µM
not listed: [18] | [19] | [20]
inactive: all other assays above

C=CC(=O)O[C@H]1C[C@@H]2CC[C@@]1(C)C2(C)C
active: [1] 186 µM | [5] 150 µM | [9] 161 µM | [20] 29.7 µM | [14] 160 µM
not listed: [10] | [11] | [12] | [17]
inactive: all other assays above

CCc1occc(=O)c1O
not listed: [11]
inactive: all other assays above

CCN1CN(CC)CN(CC)C1
active: [1] 141 µM | [3] 97 µM | [4] 146 µM | [9] 174 µM | [18] 166 µM | [11] 119 µM | [13] 138 µM | [14] 163 µM
not listed: [19]
inactive: all other assays above

O=C(Nc1ccccc1)c1cc(Cl)ccc1O
active: [9] 2.93 µM | [18] 23.9 µM | [11] 25.6 µM | [12] 15.5 µM | [14] 3.65 µM | [15] 5.55 µM
not listed: [19] | [20]
inactive: all other assays above

C/C=C/C=C/CCCCCCCO
active: [1] 168 µM | [2] 172 µM | [9] 168 µM | [18] 121 µM | [10] 76 µM | [17] 100 µM
not listed: [11] | [12] | [13] | [19]
inactive: all other assays above

CCCCCCCCCCCC(C)=O
active: [1] 166 µM | [8] 123 µM | [11] 25.6 µM | [20] 159 µM | [14] 154 µM | [15] 141 µM
not listed: [10] | [18] | [19]
inactive: all other assays above

Cc1cc(C)c(C=O)c(C)c1
active: [11] 1.61 µM
not listed: [19]
inactive: all other assays above

CCC(C)N (stereo not given)
active: [11] 47.5 µM
not listed: [19] | [20]
inactive: all other assays above

CCOC(=O)C1=NOC(c2ccccc2)(c2ccccc2)C1
active: [7] 160 µM | [9] 143 µM | [11] 18.3 µM
not listed: [18] | [19]
inactive: all other assays above

CCC(C)(O)CCCC(C)C (stereo not given)
not listed: [12] | [13] | [19]
inactive: all other assays above

CCC[Si](OC)(OC)OC
not listed: [11] | [17] | [19] | [20]
inactive: all other assays above

CCCCCCCCCCCCCCCCCCOS(=O)(=O)O
active: [2] 33.4 µM | [5] 53 µM | [6] 54.7 µM | [8] 19.5 µM | [18] 23.2 µM | [15] 52.7 µM | [17] 12.4 µM
not listed: [9] | [19] | [20]
inactive: all other assays above

CCc1cccc(CC)c1
not listed: [10] | [12] | [19]
inactive: all other assays above

CC(C)=CCCC(C)=CC#N
active: [11] 25.5 µM
not listed: [13] | [19] | [20]
inactive: all other assays above

CCCCCCCCCCCCc1ccc(O)cc1
active: [11] 1.53 µM
not listed: [19]
inactive: all other assays above
